Experimental data as given in PubChem BioAssay.
Calls of active or inactive are those of the source. Rule as the data show it, unless noted: active = inhibition above about 36%; inactive = the rest.

System: transactivating tegument protein VP16 (Human herpesvirus 1)
Experiment: VP16 transactivation reporter inhibitors, counter-screen for SRC2 inhibitor project, cell-based, luminescence, single concentration (AID 652007)
Details: cell-based VP16 transactivation luciferase reporter, at 8.9 µM, hits give high values

Row | Structure (SMILES) | inhibition
1 | C=CCNC(=S)NCc1ccccc1 | -11.1% (inactive)
2 | CC(=O)c1cccc(NC(=O)Nc2ccc(C(=O)N3CCOCC3)cc2)c1 | -8.69% (inactive)
3 | CCN(CC)c1nc(C=Cc2ccc(N(C)C)cc2)c2nccnc2n1 | 17.1% (inactive)
4 | CC/C=C\[C@H](O)[C@H](O)C1=C(C)C(=O)[C@]2(O1)C(=O)N[C@@](OC)(C(=O)c1ccccc1)C2O (stereo not given in full) | -28.1% (inactive)
5 | COc1ccc(C(=O)NCCNc2nc3cc(C)cc(C)c3cc2C#N)c(OC)c1 | 3.31% (inactive)
6 | COc1ccccc1-c1cc2nc(C)c(CCC(=O)NCc3ccco3)c(C)n2n1 | -5.98% (inactive)
7 | O=S(=O)(c1ccc(NC(=S)NCc2ccncc2)cc1)N1CCCCC1 | 15.6% (inactive)
8 | COc1ccc(S(=O)(=O)N2CCCC(C(=O)NCc3ccncc3)C2)cc1 (stereo not given) | -0.24% (inactive)
9 | Cc1cccc(NC(=O)Nc2ccc(Cl)c(Cl)c2)n1 | -83.6% (inactive)
10 | CCCCCc1ccc(-c2ccc(/C=C/C(=O)O)cc2)nc1 | -23.1% (inactive)
11 | CC(=O)c1ccc(OCCCC(=O)N2CCN(S(=O)(=O)c3ccc(C)cc3C)CC2)cc1 | 7.87% (inactive)
12 | CC(=O)c1ccc(OCCCC(=O)Nc2ccc(C)c(S(=O)(=O)N3CCCCC3)c2)cc1 | -1.11% (inactive)
13 | COc1ccc(CC(=O)NNC(=O)c2ccc(Br)o2)cc1 | -9.53% (inactive)
14 | CCSc1ccccc1C(=O)N1CCN(c2ccc([N+](=O)[O-])cc2)CC1 | 0.48% (inactive)
15 | O=C(NC1CC1)c1ccc2c(c1)N(Cc1ccc(Cl)cc1)CCS2 | 4.34% (inactive)
16 | Cc1ccc(O)c(NC(=O)c2cc([N+](=O)[O-])ccc2Cl)c1 | 8.71% (inactive)
17 | O=C(NCc1ccc(Cl)c(Cl)c1)c1cc(C2CCCCN2C(=O)CCc2ccccc2)on1 (stereo not given) | -6.3% (inactive)
18 | CCN(CC)c1ccc(NC(=O)CCCCC(=O)Nc2ccc(N(CC)CC)cc2)cc1 | 16.2% (inactive)
19 | CC(=O)c1cc2c(cc1NC(=O)c1ccc(-n3nc(C)cc3C)cc1)OCO2 | -6.86% (inactive)
20 | COc1ccc(C(=O)Nc2nc3ccccc3[nH]2)cc1 | -57.5% (inactive)

Row | Structure (SMILES) | inhibition
21 | Cc1nc([N+](=O)[O-])c(Br)n1Cc1ccc(Cl)c(Cl)c1 | 10.6% (inactive)
22 | Cc1oc(-c2cccc3ccccc23)nc1CN1CCN(c2ncnc3ccccc23)CC1 | -22.1% (inactive)
23 | CCCCSc1nc(C)cc(SCC(=O)N/N=C/c2cccc(OC)c2O)n1 | -16.2% (inactive)
24 | O=C(Nc1nc2cc3c(cc2s1)OCO3)C1=COCCO1 | 26.7% (inactive)
25 | CCCSc1nnc(Sc2nnnn2-c2ccccc2)s1 | 7.33% (inactive)
26 | O=C(Nc1ccncc1)c1c(Cl)cccc1Cl | -4.71% (inactive)
27 | CCCNC(=O)c1ccc(N2CCC3(CC2)CC(c2cccc(Br)c2)=NO3)c([N+](=O)[O-])c1 | 8% (inactive)
28 | C[N+]1(CC2COC3(CCCCC3)O2)CCCC1 (stereo not given) | -9.45% (inactive)
29 | Nc1n[nH]c2c1C1(CCCC1)Cc1ccccc1-2 | 1.41% (inactive)
30 | O=C(O)c1ccccc1C=NN1CCCCCC1 | -9.35% (inactive)
31 | Cc1cccc(NS(=O)(=O)c2ccc(C)c(C(=O)NC3CCN(Cc4ccccc4)CC3)c2)c1 | 8.2% (inactive)
32 | CCC(=O)Nc1ccc(NCc2ccc(-c3ccccc3)cc2)cc1 | 20.7% (inactive)
33 | COc1cc(N(C(C)=O)c2ccc(O)cc2)c2ncccc2c1 | 1.2% (inactive)
34 | N#Cc1c([N+](=O)[O-])cc([N+](=O)[O-])cc1S(=O)(=O)Cc1ccccc1 | 96.4% (active)
35 | CC[n+]1cccc(-c2nc3ccccc3s2)c1 | 9.34% (inactive)
36 | COc1ccc(-c2csc3ncnc(NCCO)c23)cc1 | 3.39% (inactive)
37 | CC(C)(CO)CNC(=O)CCc1nnc(-c2ccc(-c3ccccc3)cc2)o1 | 0.83% (inactive)
38 | CCOC(=O)c1ccccc1NC(=O)Cn1c(-c2nonc2N)nc2ccccc21 | -1.87% (inactive)
39 | CCC(C)(C)c1ccc(Oc2ccc(NC(=O)COC(=O)C3=COCCO3)cc2)cc1 | 33.8% (inactive)
40 | Nc1ccc(Oc2ccc3c(c2)C(=O)N(CC2CCCO2)C3=O)cc1 (stereo not given) | -45.6% (inactive)

Target: Nuclear receptor coactivator 2 (Homo sapiens) (UniProt Q15596)
Sequence (Q15596 whole entry, looked up): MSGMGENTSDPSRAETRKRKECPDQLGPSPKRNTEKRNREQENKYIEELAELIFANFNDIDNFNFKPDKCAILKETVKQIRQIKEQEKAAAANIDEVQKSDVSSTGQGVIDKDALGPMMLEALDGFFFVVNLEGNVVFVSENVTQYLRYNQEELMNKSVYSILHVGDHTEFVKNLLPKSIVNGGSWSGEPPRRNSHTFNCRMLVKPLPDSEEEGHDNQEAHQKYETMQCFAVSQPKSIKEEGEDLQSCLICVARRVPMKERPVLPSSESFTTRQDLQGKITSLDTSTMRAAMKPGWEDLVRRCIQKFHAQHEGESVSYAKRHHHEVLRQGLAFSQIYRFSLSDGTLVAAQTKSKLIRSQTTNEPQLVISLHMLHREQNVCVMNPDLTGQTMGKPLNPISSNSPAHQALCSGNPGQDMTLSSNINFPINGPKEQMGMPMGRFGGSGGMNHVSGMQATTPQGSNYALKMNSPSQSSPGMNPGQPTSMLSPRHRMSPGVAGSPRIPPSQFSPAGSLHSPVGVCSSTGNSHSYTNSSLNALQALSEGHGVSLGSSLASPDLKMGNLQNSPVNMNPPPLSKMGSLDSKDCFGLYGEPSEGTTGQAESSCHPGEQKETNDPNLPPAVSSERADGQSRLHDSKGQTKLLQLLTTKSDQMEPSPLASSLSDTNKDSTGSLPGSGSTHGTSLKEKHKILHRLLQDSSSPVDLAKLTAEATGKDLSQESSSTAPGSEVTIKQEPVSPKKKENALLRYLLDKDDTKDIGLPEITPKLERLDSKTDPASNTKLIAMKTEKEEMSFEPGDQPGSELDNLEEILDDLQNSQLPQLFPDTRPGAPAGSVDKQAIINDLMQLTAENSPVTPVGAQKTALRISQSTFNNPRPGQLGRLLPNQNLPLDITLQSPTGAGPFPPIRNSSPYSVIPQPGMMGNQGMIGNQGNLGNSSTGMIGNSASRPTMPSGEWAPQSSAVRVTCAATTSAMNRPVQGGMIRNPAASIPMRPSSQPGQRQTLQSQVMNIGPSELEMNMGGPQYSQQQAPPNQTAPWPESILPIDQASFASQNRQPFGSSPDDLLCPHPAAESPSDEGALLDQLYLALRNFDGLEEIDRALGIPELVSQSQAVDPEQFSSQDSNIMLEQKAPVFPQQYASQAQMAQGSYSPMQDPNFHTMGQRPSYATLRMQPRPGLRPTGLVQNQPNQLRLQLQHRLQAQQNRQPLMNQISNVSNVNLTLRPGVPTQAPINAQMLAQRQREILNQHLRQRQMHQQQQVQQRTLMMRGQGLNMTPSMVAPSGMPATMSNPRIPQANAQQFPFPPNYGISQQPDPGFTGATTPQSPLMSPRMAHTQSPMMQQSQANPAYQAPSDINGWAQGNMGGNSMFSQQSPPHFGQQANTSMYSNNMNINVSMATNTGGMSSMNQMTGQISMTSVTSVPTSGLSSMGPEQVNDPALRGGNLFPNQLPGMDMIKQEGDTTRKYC
Experiment: SRC2 coactivator transcriptional activity inhibitors, confirmation, cell-based, luminescence, HEK293, triplicate (AID 652008;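 active = mean inhibition above 46.5%, the solvent-only control mean plus 3 SD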;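 also: 0% = DMSO-treated cells and 100% = Gossypol at 36 µM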)
Details: HEK293 GAL4-SRC2 luciferase reporter, at 8.9 µM, hits give high values

Row | Structure (SMILES) | inhibition
41 | C=CCNC(=S)NCc1ccccc1 | -24.7% (inactive)
42 | CC(=O)c1cccc(NC(=O)Nc2ccc(C(=O)N3CCOCC3)cc2)c1 | 17.1% (inactive)
43 | CCN(CC)c1nc(C=Cc2ccc(N(C)C)cc2)c2nccnc2n1 | 21.8% (inactive)
44 | CC/C=C\[C@H](O)[C@H](O)C1=C(C)C(=O)[C@]2(O1)C(=O)N[C@@](OC)(C(=O)c1ccccc1)C2O (stereo not given in full) | -3.87% (inactive)
45 | COc1ccc(C(=O)NCCNc2nc3cc(C)cc(C)c3cc2C#N)c(OC)c1 | 86.2% (active)
46 | COc1ccccc1-c1cc2nc(C)c(CCC(=O)NCc3ccco3)c(C)n2n1 | 17.5% (inactive)
47 | O=S(=O)(c1ccc(NC(=S)NCc2ccncc2)cc1)N1CCCCC1 | 0.63% (inactive)
48 | COc1ccc(S(=O)(=O)N2CCCC(C(=O)NCc3ccncc3)C2)cc1 (stereo not given) | 10.6% (inactive)
49 | Cc1cccc(NC(=O)Nc2ccc(Cl)c(Cl)c2)n1 | -16.7% (inactive)
50 | CCCCCc1ccc(-c2ccc(/C=C/C(=O)O)cc2)nc1 | 60.2% (active)
51 | CC(=O)c1ccc(OCCCC(=O)N2CCN(S(=O)(=O)c3ccc(C)cc3C)CC2)cc1 | 0.39% (inactive)
52 | CC(=O)c1ccc(OCCCC(=O)Nc2ccc(C)c(S(=O)(=O)N3CCCCC3)c2)cc1 | -2.06% (inactive)
53 | COc1ccc(CC(=O)NNC(=O)c2ccc(Br)o2)cc1 | -27.1% (inactive)
54 | CCSc1ccccc1C(=O)N1CCN(c2ccc([N+](=O)[O-])cc2)CC1 | 15.7% (inactive)
55 | O=C(NC1CC1)c1ccc2c(c1)N(Cc1ccc(Cl)cc1)CCS2 | 18.6% (inactive)
56 | Cc1ccc(O)c(NC(=O)c2cc([N+](=O)[O-])ccc2Cl)c1 | 44.2% (inactive)
57 | O=C(NCc1ccc(Cl)c(Cl)c1)c1cc(C2CCCCN2C(=O)CCc2ccccc2)on1 (stereo not given) | 12.6% (inactive)
58 | CCN(CC)c1ccc(NC(=O)CCCCC(=O)Nc2ccc(N(CC)CC)cc2)cc1 | 48.3% (active)
59 | CC(=O)c1cc2c(cc1NC(=O)c1ccc(-n3nc(C)cc3C)cc1)OCO2 | -7.82% (inactive)
60 | COc1ccc(C(=O)Nc2nc3ccccc3[nH]2)cc1 | 13.5% (inactive)

Row | Structure (SMILES) | inhibition
61 | Cc1nc([N+](=O)[O-])c(Br)n1Cc1ccc(Cl)c(Cl)c1 | 43.9% (inactive)
62 | Cc1oc(-c2cccc3ccccc23)nc1CN1CCN(c2ncnc3ccccc23)CC1 | 5.63% (inactive)
63 | CCCCSc1nc(C)cc(SCC(=O)N/N=C/c2cccc(OC)c2O)n1 | 22.5% (inactive)
64 | O=C(Nc1nc2cc3c(cc2s1)OCO3)C1=COCCO1 | 70.3% (active)
65 | CCCSc1nnc(Sc2nnnn2-c2ccccc2)s1 | 16.8% (inactive)
66 | O=C(Nc1ccncc1)c1c(Cl)cccc1Cl | 12.5% (inactive)
67 | CCCNC(=O)c1ccc(N2CCC3(CC2)CC(c2cccc(Br)c2)=NO3)c([N+](=O)[O-])c1 | 7.7% (inactive)
68 | C[N+]1(CC2COC3(CCCCC3)O2)CCCC1 (stereo not given) | -21.5% (inactive)
69 | Nc1n[nH]c2c1C1(CCCC1)Cc1ccccc1-2 | 10% (inactive)
70 | O=C(O)c1ccccc1C=NN1CCCCCC1 | -24.3% (inactive)
71 | Cc1cccc(NS(=O)(=O)c2ccc(C)c(C(=O)NC3CCN(Cc4ccccc4)CC3)c2)c1 | 6.89% (inactive)
72 | CCC(=O)Nc1ccc(NCc2ccc(-c3ccccc3)cc2)cc1 | 17.8% (inactive)
73 | COc1cc(N(C(C)=O)c2ccc(O)cc2)c2ncccc2c1 | 2.41% (inactive)
74 | N#Cc1c([N+](=O)[O-])cc([N+](=O)[O-])cc1S(=O)(=O)Cc1ccccc1 | 98.5% (active)
75 | CC[n+]1cccc(-c2nc3ccccc3s2)c1 | 13% (inactive)
76 | COc1ccc(-c2csc3ncnc(NCCO)c23)cc1 | 47.1% (active)
77 | CC(C)(CO)CNC(=O)CCc1nnc(-c2ccc(-c3ccccc3)cc2)o1 | -13.5% (inactive)
78 | CCOC(=O)c1ccccc1NC(=O)Cn1c(-c2nonc2N)nc2ccccc21 | 6.09% (inactive)
79 | CCC(C)(C)c1ccc(Oc2ccc(NC(=O)COC(=O)C3=COCCO3)cc2)cc1 | 46.5% (inactive)
80 | Nc1ccc(Oc2ccc3c(c2)C(=O)N(CC2CCCO2)C3=O)cc1 (stereo not given) | 52.8% (active)
